According to PubChem BioAssay (NCI):
The panel holds about 83,000 compounds, 20% with a hit somewhere; the sample as a whole holds those more often.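 The test compound was applied at a single concentration to cells in 96-well plates for 48 hours, and percent growth was recorded.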 The source made the active and inactive calls.

The compounds below were run on SNB-19 CNS (assay: NCI-60 one-dose screen, 48 h (100 = growth as untreated, 0 = no growth, -100 = all killed)). Settings: 10 µM unless noted.
Method: Growth inhibition of the SNB-19 human tumor cell line is measured as a screen for anti-cancer activity. Cells are grown in 96 well plates and exposed to the test compound for 48 hours. Compounds are tested at a single concentration, which is 10^-5 M for most compounds. The reported endpoint is percent growth (GI% or GIPRCNT), where numbers from 0 - 100% represent growth inhibition, and numbers from -100% - 0 represent cell death. For example, a value of 40 represents 60% growth inhibition. A value of 0 means no net growth occurred over the course of the experiment. A value of -40 indicates 40% of cells at the beginning of the experiment died by the end of the experiment. A value of -100 means all cells are dead at the end of the experiment.
NCI-60 Human Tumor Cell Lines Screen was performed using the standard one-dose NCI protocol, which is described in more detail at https://dtp.cancer.gov/discovery_development/nci-60/default.htm.
Compounds with GIPRCNT values below 10 were considered active. Activity score was based on GIPRCNT using the following formula: […]
Score is 0 for GIPRCNT values of 100 or above, 50 for GIPRCNT values of 0, and 100 for GIPRCNT values of -100.

Row | Compound | growth
1 | COC1CCC(N2C(=O)CNc3ncc(-c4ccc(C(C)(C)O)nc4)nc32)CC1 (stereo not given) | 13.5% (inactive)
2 | Cc1nc(NC(=O)N2CCC[C@H]2C(N)=O)sc1-c1ccnc(C(C)(C)C(F)(F)F)c1 | 66.1% (inactive)
3 | COC(=O)C1CCc2sc3ncnc(Nc4cn[nH]c4C(=O)Nc4ccc(CN5CCN(C)CC5)cc4)c3c21 (stereo not given) | 21.6% (inactive)
4 | O=C(NOCCO)c1ccc2cncn2c1Nc1ccc(I)cc1F | 57.8% (inactive)
5 | [2H]C1([2H])[C@H](C)O[C@H](C)C([2H])([2H])N1c1ccc(NC(=O)c2cccc(-c3ccc(OC(F)(F)F)cc3)c2C)cn1 | 65.7% (inactive)
6 | CSc1nc2ncnc(SC)c2[nH]1 | 116% (inactive)
7 | CCN1CCN(Cc2ccc(NC(=O)Nc3nc(-c4cc(OC)c(OC)c(OC)c4)cs3)cc2C(F)(F)F)CC1 | 33.7% (inactive)
8 | Cc1ccc(Nc2nccc(N(C)c3ccc4c(C)n(C)nc4c3)n2)cc1S(N)(=O)=O | 30.9% (inactive)
9 | CO[C@@H](C(=O)N1Cc2[nH]nc(NC(=O)c3ccc(N4CCN(C)CC4)cc3)c2C1)c1ccccc1 | 28.3% (inactive)
10 | Cc1cc(Nc2ncnc3ccc(NC4=NC(C)(C)CO4)cc23)ccc1Oc1ccn2ncnc2c1 | 44.3% (inactive)
11 | CNC(=O)c1cc(Oc2cccc3nc(Nc4ccc(Oc5ccccc5)cc4)ccc23)ccn1 | 92% (inactive)
12 | O=C(Nc1ccc(-c2ccnc(Nc3ccc(N4CCOCC4)cc3)n2)cc1)[C@@H]1CCCN1 | 83.4% (inactive)
13 | COCCN1CCN(Cc2ccc(-c3n[nH]c4c3C(=O)c3c(NC(=O)NN5CCOCC5)cccc3-4)cc2)CC1 | 2.99% (active)
14 | COc1cc2c(Oc3ccc4[nH]c(C)cc4c3F)ncnc2cc1OCCCN1CCCC1 | 88.2% (inactive)
15 | N#CCNC(=O)c1ccc(-c2ccnc(Nc3ccc(N4CCOCC4)cc3)n2)cc1 | 50.8% (inactive)
16 | CNC(=O)c1ccc(Nc2ncc(C(F)(F)F)c(NCc3nccnc3N(C)S(C)(=O)=O)n2)cc1 | 7.45% (active)
17 | CC[n+]1c(/C=C/C=C2\N(C)c3ccccc3C2(C)C)sc2ccccc21 | 31.9% (inactive)
18 | N#Cc1c(-c2ccc(C(F)(F)F)cc2)c(F)c(NCCC2CCC(O)C2)n2c1nc1ccccc12 (stereo not given) | 78.3% (inactive)
19 | CN1CCN(Cc2ccc(NC(=O)c3[nH]ncc3Nc3ncnc4sc5c(c34)CCCC5)cc2)CC1 | -88.8% (active)
20 | CC[C@H](CO)Nc1nc(NCc2ccccc2)c2ncn(C(C)C)c2n1 | 67.9% (inactive)

Row | Compound | growth
21 | Cc1ccc(F)c(NC(=O)Nc2ccc(-c3cccc4[nH]nc(N)c34)cc2)c1 | 27.2% (inactive)
22 | CCN1CCN(Cc2ccc(-c3cc4c(N[C@H](C)c5ccccc5)ncnc4[nH]3)cc2)CC1 | 46.2% (inactive)
23 | COC(=O)[C@]12CC[C@@H](C)[C@H](C)[C@@H]1C1=CC[C@@H]3[C@@]4(C)C(C#N)=CC(C)=C4CC[C@@]3(C)[C@]1(C)CC2 | 96.3% (inactive)
24 | Cc1c(CN2CCN(C(=O)[C@H](C)O)CC2)sc2c(N3CCOCC3)nc(-c3cnc(N)nc3)nc12 | 3.17% (active)
25 | COc1ccc2c(CCc3ccc(Cl)cc3)c3[n+](cc2c1OC)CCc1cc2c(cc1-3)OCO2 | 28.3% (inactive)
26 | Clc1ccc(C(Cn2ccnc2)OCc2ccsc2Cl)c(Cl)c1 (stereo not given) | 68.4% (inactive)
27 | Cc1cc(Nc2cc(N3CCN(C)CC3)nc(/C=C/c3ccccc3)n2)n[nH]1 | 14% (inactive)
28 | O=C(O)c1ccc2c(c1)nc(Nc1cccc(Cl)c1)c1ccncc12 | 13.5% (inactive)
29 | Cc1ccc(-c2cc3c(SCC(=O)Nc4cc(C(F)(F)F)ccc4Cl)nccn3n2)cc1 | 102% (inactive)
30 | CN1CCN(CCOc2cc(OC3CCOCC3)c3c(Nc4c(Cl)ccc5c4OCO5)ncnc3c2)CC1 | 54.6% (inactive)
31 | CN1CCN(CCCOc2cccc3nc(Nc4ccc(Cl)c(C(F)(F)F)c4)ccc23)CC1 | 20.8% (inactive)
32 | CCN(CCN(C)C)C(=O)CNCc1cc(C(N)=O)ccn1 | 104% (inactive)
33 | Cn1cnc2c(F)c(Nc3ccc(Br)cc3Cl)c(C(=O)NOCCO)cc21 | 52.3% (inactive)
34 | O=C1CC(c2ccc(Cl)cc2)c2ncn(-c3cccc(Cl)c3)c2N1 (stereo not given) | 50% (inactive)
35 | COc1cc(NC2CCC(=O)N2c2ccc(Cl)cc2Cl)cc(OC)c1OC (stereo not given) | 101% (inactive)
36 | Cc1cc(-c2cc(O)ccc2Cl)cc2nnc(Nc3ccc(OCCN4CCCC4)cc3)nc12 | -64.4% (active)
37 | Cn1ccnc1C(=O)/C=C/c1ccc(CC(=O)Nc2ccc(Br)cc2)cc1 | 11.4% (inactive)
38 | COC(=O)C1=C(C(=O)OC)C23C=C(C)C1C2=C(C)C1(CC1)[C@@](C)(O)C3=O (stereo not given in full) | 7.17% (active)
39 | Cn1cnc2c(F)c(Nc3ccc(Br)cc3F)c(C(=O)NOCCO)cc21 | 51.3% (inactive)
40 | O=C1CCC(=O)CC1 | 93.9% (inactive)
